Cycloheximide cs – counter-screen for Shiga toxin inhibitors: cycloheximide protein synthesis inhibition; cell reporter, cycloheximide protein synthesis inhibition counterscreen; max response, %; 12% of 300,000 active; AID 2314; in the data active means max response mostly above about 13%, no sharp cut-off; inactive means mostly below about 14%; further: read at 38.3 µM for the half of the compounds with a filed dose; 0% is about no effect
Shiga inhibitor – blocks Shiga toxin action in Vero cells; AID 2315; inhibition, % at 38.7 µM; Vero cells, Shiga toxin protein synthesis inhibition reporter; 9.2% of 290,000 active; in the data active means inhibition mostly above about 28%, no sharp cut-off; inactive means mostly below about 43%; further: 0% is about no effect
Pf growth 48h – inhibits P. falciparum growth in the first generation, 48 h; Potency, µM (doses to about 28.7 µM), for the others: at the highest dose activity change, negative = inhibition, most hits filed as inhibitors; 5.9% of 310,000 active; P. falciparum luciferase growth in erythrocytes, 48 h; further: potency means the concentration at half of the fitted maximal effect; on the % scale 0 is the no-effect control and ±100 the full control effect
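Here the parasites carry a stable luciferase gene and grow inside erythrocytes in Albumax-based RPMI medium with compound for one erythrocytic cycle. Activity is scored as loss of luminescent signal.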
Pf growth 96h – P. falciparum growth inhibition at 96 hours | P. falciparum luciferase reporter growth, 96 h | Potency, µM (doses to about 28.7 µM), inactives show at the top dose activity change, negative = inhibition, hits mostly inhibitors | 6.9% of 320,000 active; further: potency means the concentration at half of the fitted maximal effect; on the % scale 0 is the no-effect control and ±100 the full control effect
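Compounds incubated with erythrocytes infected by luciferase-expressing P. falciparum (2% hematocrit, 0.05% parasitemia final) for 96 hours, 37 C in 5% CO2. Growth inhibition scored as decreased luciferase luminescence.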
Starred values were filed as active, the others as inactive. A selection: hits, their analogues and other compounds. The true share with any hit is near 21%. Unless noted, the call rests on the fitted dose curve; in most records, active means well fitted inhibition curve with a large enough effect; inconclusive means small, poorly fitted or top-dose-only effect, or another doubt; inactive means no such curve, though single readings can be large or run the other way.

For COC(=O)C1(S(=O)(=O)c2cc(Br)cc3c2N(C(C)=O)CC3)CC1 the results were Cycloheximide cs -1, Shiga inhibitor -12, Pf growth 48h 9.3µM* and Pf growth 96h 77%.
Screening O=C(c1ccco1)N1CCN(c2nnc(-c3ccccc3)c3ccccc23)CC1 returned Cycloheximide cs -4, Shiga inhibitor -8 and Pf growth 96h inconclusive.
`O=C(CSc1nc2c(cnn2-c2ccc(F)cc2)c(=O)[nH]1)N1CCCc2ccccc21` gave Cycloheximide cs -5, Shiga inhibitor -31, Pf growth 48h 27% and Pf growth 96h inconclusive.
COc1cccc(C(NC(=O)c2ccccc2F)NC(=O)c2ccccc2F)c1 was read as Cycloheximide cs -3, Shiga inhibitor -2, Pf growth 48h 13µM* and Pf growth 96h inconclusive.
Cc1ccc(C(=O)N/N=C\c2cccnc2)s1 was read as Cycloheximide cs 30*, Shiga inhibitor 55*, Pf growth 48h 32% and Pf growth 96h -21%.
For CCCn1c(N)c(C(=O)CSc2nnc3ccccn23)c(=O)n(C)c1=O the results were Pf growth 48h -16% and Pf growth 96h inconclusive.
`Cc1c(OCC(=O)NCc2ccncc2)ccc2c3c(c(=O)oc12)CCC3` gave Cycloheximide cs -5, Shiga inhibitor 5, Pf growth 48h inconclusive and Pf growth 96h 13µM*.
CC(=O)N/N=C(\C)C1COc2ccccc2O1 (stereo not drawn) was read as Cycloheximide cs 5, Shiga inhibitor 7, Pf growth 48h 9% and Pf growth 96h 0%.
`Nc1c(C(=O)c2ccccc2)sc2nsc(SCCN3CCOCC3)c12` gave Cycloheximide cs 23*, Shiga inhibitor 29*, Pf growth 48h -5% and Pf growth 96h -16%.
For COc1ccc(NC(=O)c2ccco2)cc1NC(=O)c1cc2ccccc2o1 the results were Cycloheximide cs -8, Shiga inhibitor -3, Pf growth 48h 11% and Pf growth 96h inconclusive.
For O=S(=O)(Nc1ccc(N2CCCCC2)cc1)c1ccc(F)cc1F the results were Cycloheximide cs 16*, Shiga inhibitor 21, Pf growth 48h inconclusive and Pf growth 96h inconclusive.
CN(C)c1ccc(NC(=O)Nc2csc3ccccc23)cc1 was read as Cycloheximide cs 44*, Shiga inhibitor 76*, Pf growth 48h inconclusive and Pf growth 96h 5.2µM*.
Screening Cc1ccc2nc(-c3cccc(S(=O)(=O)N4CCCC4)c3)cn2c1 returned Cycloheximide cs 17*, Shiga inhibitor 44, Pf growth 48h 45% and Pf growth 96h 30%.
Screening O=C(NCCC1=CCCCC1)c1ccc(F)c(S(=O)(=O)N2CCOCC2)c1 returned Cycloheximide cs -2, Shiga inhibitor 11, Pf growth 48h inconclusive and Pf growth 96h 9.3µM*.
Screening CCOc1ccccc1Nc1nc(-c2sc(NC(=O)c3ccccc3)nc2C)cs1 returned Cycloheximide cs 12, Shiga inhibitor -13, Pf growth 48h 7.4µM* and Pf growth 96h inconclusive.
Cc1c(Cl)cccc1NC(=O)CCNC(=O)N1CC(=O)Nc2ccccc21 was read as Cycloheximide cs -2, Shiga inhibitor -3, Pf growth 48h 0% and Pf growth 96h 3%.
Screening COc1cccc(S(=O)(=O)NCc2ccc3c(c2)OCO3)c1 returned Cycloheximide cs 4, Shiga inhibitor -13 and Pf growth 96h -20%.
`Cc1csc(=O)n1CCC(=O)OCC(=O)NCc1ccc(F)cc1` gave Pf growth 48h 10% and Pf growth 96h 15%.
`COc1ccc2nc(NC(=O)CSc3ccccc3)sc2c1` gave Cycloheximide cs 57*, Shiga inhibitor 138* and Pf growth 96h 5%.
CC(=O)CC(=O)Nc1cccc2c1CCCC2 was read as Cycloheximide cs -5, Shiga inhibitor 49, Pf growth 48h 36% and Pf growth 96h 4%.
COc1ccc(CNC(=O)C2CCN(C(=O)[C@@H](CC(C)C)NC(=O)OC(C)(C)C)CC2)cc1 was read as Cycloheximide cs 1, Shiga inhibitor 1, Pf growth 48h 9.3µM* and Pf growth 96h -16%.
CCOC(=O)CN1C(c2ccc(O)cc2)Nc2ccc(Br)cc2C1c1ccccc1 (stereo not drawn) was read as Cycloheximide cs -6, Shiga inhibitor -9, Pf growth 48h inconclusive and Pf growth 96h 3.3µM*.
`Cc1cc(C)n(-c2ccc(C(=O)Nc3ccc4c(c3)OCCO4)cc2)n1` gave Cycloheximide cs 45*, Shiga inhibitor 100*, Pf growth 48h 31% and Pf growth 96h -3%.
`CCCCN(Cc1ccccc1)S(=O)(=O)c1cc(Br)cc2c1N(C(C)=O)C(C)C2` (stereo not drawn) gave Cycloheximide cs -2, Shiga inhibitor -27 and Pf growth 48h 12µM*.
Screening COc1cccc(C(=O)Nc2ccccc2NC(=O)c2cccc(OC)c2)c1 returned Cycloheximide cs -1, Pf growth 48h 29% and Pf growth 96h 15µM*.
`CCCCn1c(N)c(N(CC)C(=O)CSCC(=O)Nc2ccc(OC)cc2)c(=O)[nH]c1=O` gave Pf growth 48h inconclusive and Pf growth 96h 12%.
CC(=O)Nc1ccc(NC(=O)CSc2nc3ccccc3nc2N2CCC(C)CC2)cc1 was read as Cycloheximide cs 19*, Shiga inhibitor 36, Pf growth 48h inconclusive and Pf growth 96h -2%.
For CC(C)N(C(=O)Cn1cc(S(=O)(=O)CC(=O)NCc2ccc(F)cc2)c2ccccc21)C(C)C the results were Cycloheximide cs -5, Shiga inhibitor -7, Pf growth 48h inconclusive and Pf growth 96h inconclusive.
COCCCNC(=O)c1ccc(CS(=O)(=O)c2ccc(Br)cc2)o1 was read as Cycloheximide cs 0, Shiga inhibitor -9 and Pf growth 96h 19%.
For Cc1ccc(CNc2ncnc3ccc(-c4c(C)noc4C)cc23)o1 the results were Cycloheximide cs 18 and Shiga inhibitor 29.
`O=C(Nc1cccc(F)c1)c1c(F)c(F)c(F)c(F)c1F` gave Cycloheximide cs 4, Shiga inhibitor -11 and Pf growth 48h 13µM*.
For CC(=O)N(C(C)=O)c1nc(-c2ccccc2)cn1/N=C/c1ccccc1 the results were Cycloheximide cs 0, Shiga inhibitor 27, Pf growth 48h 5% and Pf growth 96h 9%.
Screening Cc1ccc(C)c(-c2csc(-c3cccnc3)n2)c1 returned Cycloheximide cs 21*, Pf growth 48h inconclusive and Pf growth 96h inconclusive.
`Cc1ccc(CCNC(=O)c2nnn(-c3cccc(C)c3)c2N)cc1` gave Cycloheximide cs 5, Shiga inhibitor 40 and Pf growth 48h inconclusive.
For Cc1cc(C(=O)N/N=C/c2cccnc2)cs1 the results were Cycloheximide cs 14, Shiga inhibitor 19, Pf growth 48h 30% and Pf growth 96h -23%.

Bioassay records as filed in PubChem BioAssay.
